# From PubChem
# Sampled rows, rich in hits. Any-hit rate of the full collection: about 1.2%.
# TSHR antagonist = Antagonists of the Thyroid Stimulating Hormone Receptor: HTS campaign; Thyrotropin receptor (Homo sapiens), P16473; TSHR-expressing cells, TSH-stimulated cAMP HTRF, 2 h; hits give low values; activity change, negative = inhibition, % at 11.5 µM; 330,000 compounds, 0.2% hits; AID 504810, 2011;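 active = activity change below a set negative limit, meaning inhibition stronger than a set level, cut at about -70% in these data; inconclusive = activity change between two set negative limits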
#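 TSHR-expressing cells, 200/well, pre-treated with compound, then stimulated with EC80 TSH (4nM final) for 2 hours at 37 deg C. cAMP measured by competitive HTRF: anti-cAMP cryptate antibody in lysis buffer plus cAMP-d2, read after 30 minutes at room temperature.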
# Apoferritin bind = qHTS Assay for Identification of Novel General Anesthetics. apoferritin/1-aminoanthracene competitive binding, fluorescence. Potency, µM (series often up to 77.5 µM), usual class: inhibitors. Ferritin light chain (Equus caballus), P02791. 350,000 compounds, 0.074% hits; also: nearly all actives have a fitted effect of over 20% in size
#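 Read-out: endpoint 1-AMA fluorescence, excitation 380 nm and emission 535 nm, after compounds sit 10 min at room temperature with 10 uM horse-spleen apoferritin in 50% saturated 1-AMA/PBS. Values come from four-parameter Hill fits.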
# S-ASM inh = Inhibitors of Secretory Acid Sphingomyelinase (S-ASM): qHTS; Potency, µM (top dose mostly 57.5 µM), hits mostly inhibitors; AID 504937, 2011; placental ASM, HMU-PC fluorogenic substrate, 60 min; 340,000 compounds, 0.006% hits
# Target sequence (P17405 47-631 limits assumed): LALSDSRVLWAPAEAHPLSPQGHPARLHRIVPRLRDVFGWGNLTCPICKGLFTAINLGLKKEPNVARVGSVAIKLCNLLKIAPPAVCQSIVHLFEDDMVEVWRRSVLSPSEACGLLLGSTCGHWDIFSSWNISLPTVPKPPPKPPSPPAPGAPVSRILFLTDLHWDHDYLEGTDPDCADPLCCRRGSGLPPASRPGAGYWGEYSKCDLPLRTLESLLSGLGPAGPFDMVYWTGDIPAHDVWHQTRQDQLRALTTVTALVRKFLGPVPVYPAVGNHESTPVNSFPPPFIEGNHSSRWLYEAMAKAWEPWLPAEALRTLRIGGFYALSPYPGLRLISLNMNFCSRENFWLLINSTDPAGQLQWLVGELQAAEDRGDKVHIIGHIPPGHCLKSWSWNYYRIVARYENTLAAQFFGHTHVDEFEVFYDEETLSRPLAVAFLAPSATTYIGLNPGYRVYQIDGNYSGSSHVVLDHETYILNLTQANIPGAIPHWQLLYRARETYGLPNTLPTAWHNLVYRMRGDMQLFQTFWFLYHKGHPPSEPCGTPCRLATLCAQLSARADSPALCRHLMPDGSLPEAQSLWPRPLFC
#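 Human placenta-derived ASM enzyme was preincubated with compound for 10 minutes at room temperature, then given fluorogenic substrate HMU-PC0 (9 uM final) for 60 minutes at 37 °C; a pH 10 stop preceded fluorescence reading at Ex 386/Em 447 nm.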
# BRCA1 expr up = qHTS Assay to Identify Small Molecule Activators of BRCA1 Expression; MCF7-BRCA1-FFLuc reporter, luminescence, 48 h; response scale: scaled: vehicle 0%, 10 µM genistein 100%; AID 624202, 2012; Potency, µM (top dose mostly 46.1 µM), usual class: activators; 380,000 compounds, 1.1% hits; also: nearly all actives have a fitted effect of over 80% in size
#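 Using MCF7 cells harboring a BRCA1 firefly luciferase reporter, plated 2 h before compound pinning, the screen measured luminescence after 48 h incubation. Responses were normalized to DMSO and 10 microM genistein, then fitted for concentration-effect.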
# PTAP TSG101 blk = qHTS Assay for Iinhibitors of HIV-1 Budding by Blocking the Interaction of PTAP/TSG101 | AID 493005, 2010 | Potency, µM (highest dose often 115 µM), most hits filed as inhibitors | Fluorescence polarization, FITC-PTAP peptide / Tsg101 binding | 340,000 tested, under 10 active; active = well fitted inhibition curve with a large enough effect in the main read-out, with a control signal flat, not every such curve was filed as active; inconclusive = small, poorly fitted or top-dose-only effect, or effect the other way, or a change in a side signal; inactive = no such curve, though single readings can be large or run the other way
#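 Tsg101 binding domain (10 uM final) was mixed with compound and a FITC-labeled PTAP peptide (50 nM final) in HEPES pH 7.5 buffer with NaCl, Tween 20, EDTA and TCEP; fluorescence polarization was read after 20 min at r.t.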
# A number is an active result; n = inactive; u = inconclusive; x = not tested or not shown. Unless noted, calls follow the shape of the dose curve; as a rule, active = well fitted curve in the direction sought with a large enough effect; inconclusive = small, poorly fitted or top-dose-only effect, or another doubt; inactive = no such curve, though single readings can be large; an effect the other way counts as inactive or inconclusive.
SMILES,TSHR antagonist,Apoferritin bind,S-ASM inh,BRCA1 expr up,PTAP TSG101 blk
O=C(CN1CCCCC1)Nc1nc(-c2ccc(F)c(F)c2)cs1,n,n,n,7.1µM,n
COc1ccccc1CC(=O)NO,x,x,x,n,x
COc1cc(C(=O)Nc2nc3ccc(S(C)(=O)=O)cc3s2)cc(OC)c1C,n,n,n,n,n
Cc1ccc(NC(=O)CCCC2CCCCC2)c(O)c1,n,n,n,13µM,n
Cc1cc(NC(=O)CSc2nc3ccsc3c(=O)n2Cc2ccccn2)n[nH]1,n,n,n,5.62µM,n
O=C(COc1ccc2ccccc2c1)N1CCCC1,n,n,n,11.2µM,n
CC1CCC(NC(=O)C(=O)Nc2ccc3c(c2)OCO3)CC1 (stereo not given),n,n,n,2.8µM,n
N=C1/C(=C/c2ccc(OCc3ccccc3)cc2)C(=O)N=C2SC(CC(=O)N3CCOCC3)=NN12,n,n,n,14µM,n
Cc1ccc(-c2noc(COc3ccccc3C)n2)cc1,n,n,n,u,n
CN(C)S(=O)(=O)c1cccc(C(=O)NCCNC(=O)c2cccc(S(=O)(=O)N(C)C)c2)c1,n,n,n,n,n
COc1ccc2oc(C(=O)c3ccccc3)c(N)c2c1,n,n,n,n,n
CC1=CC23C(=O)C(C=C(CO)[C@@H](O)[C@]2(O)[C@H]1O)[C@H]1[C@@H](C[C@H]3C)C1(C)C (stereo not given in full),x,n,x,x,x
O=C(CN1CCCCC1)Nc1nc(-c2ccc(Cl)cc2)cs1,n,n,n,n,n
Cc1ccsc1/C=N/n1cnc2sc(C)c(C)c2c1=O,n,n,n,11µM,n
COC(=O)c1ccc(NC(=O)COc2ccccc2C(=O)Nc2ccccc2)cc1,x,x,x,n,x
C[N+](C)(CCCCCI)c1ccc(/C=C/c2nc3ccccc3s2)cc1,x,x,x,n,x
Nc1ccc(CSc2ccc(Cl)cc2)c(Cl)c1,x,x,n,1.78µM,n
CCOC(=O)c1ccc(NC(=S)N2CCSC2c2c(F)cc(F)cc2F)cc1 (stereo not given),n,n,n,n,n
CC1SCC(NC(=O)c2cccc(Cl)c2)CS1 (stereo not given),n,n,n,n,n
O=c1c2ccccc2nnn1Cc1ccccc1Cl,n,14.1µM,n,n,n
CC(C)(C)CC(=O)O/N=C(\N)c1ccccn1,n,n,n,5µM,n
CC(/C=N/Nc1nnc(C)c(=O)[nH]1)=C\c1ccccc1,n,n,n,10µM,n
O=C(Nc1ccc(-c2cnco2)cc1)c1ccc(F)cc1F,n,n,n,5.01µM,n
O=C(OCC(=O)N1CCN(c2ccccc2)CC1)c1cccc([N+](=O)[O-])c1,n,x,n,n,n
CCCc1cc(C(=O)Nc2cccnc2Cl)no1,n,n,n,n,n
SMILES,TSHR antagonist,Apoferritin bind,S-ASM inh,BRCA1 expr up,PTAP TSG101 blk
Cc1nnc(NC(=O)C2CCCC2)s1,n,n,n,n,n
C=CCNC(=O)c1ccc(NC(=O)C2=CSCCO2)cc1,-135.5,n,n,n,n
COc1ccc(-n2nc(C(=O)NCC(=O)N3CCOCC3)c3ccccc3c2=O)c(OC)c1,n,n,n,n,n
N/C(=N\OC(=O)c1ccc2c(c1)OCO2)c1cccnc1,n,n,n,10µM,n
O=C(Cc1cccs1)Nc1nc2c(s1)CCCC2,n,n,n,3.98µM,n
Cc1ccc(S(=O)(=O)c2cnc(-c3ccccc3)[nH]c2=O)cc1,x,x,x,n,x
CC(=O)NCCNC(=O)c1ccc(CSc2ccc(Cl)cc2)cc1,n,n,n,11.2µM,n
COc1ccc(C2/C=C\CN(C(=O)C3CC3)C(C)C(=O)N2Cc2ccc(F)cc2)cc1 (stereo not given),x,n,x,x,x
Cc1ccc(NC(=O)c2ccc(-n3nncc3-c3ccccc3)cc2)cc1,x,x,x,n,x
CC1CCN(CCc2nc3cc(NC(=O)Nc4ccccc4)ccc3n2C)CC1,n,n,n,14µM,n
CN(C)/C=C/C(=O)c1ccc(Cl)cc1,n,u,n,n,n
Cn1cccc1C(=O)C(=O)Nc1cc(Cl)cc(Cl)c1,n,n,n,n,n
Cc1ccc2c(c1)NC(=O)c1cccnc1N2,n,n,n,4.5µM,n
O=[N+]([O-])c1ccc(/C=N/N2CCCCC2)cc1,n,n,n,10µM,n
Clc1ccc(Sc2cc(Cl)c(Cl)cc2Cl)cc1,x,n,x,x,x
CC1(C)Cc2nc3sc4c(=O)[nH]cnc4c3cc2CS1,n,n,n,u,n
COc1ccc(C(=O)/C(=C/N(C)C)S(=O)(=O)c2ccccc2)cc1,n,n,n,3.2µM,n
O=c1oc(C2(O)CCCCC2)cc2ccc(Br)cc12,n,x,n,n,x
NC(=O)C1CCN(c2nc(-c3cccs3)cs2)CC1,n,x,n,1.26µM,n
CCCn1nnc(NC(=O)c2cccnc2Cl)n1,n,n,n,n,n
Cc1cc(Cl)n2c(nc3cc(F)c(F)cc32)c1C#N,-73,n,n,n,n
COCCn1c(C)cc(C(=O)CSc2ccc(NC(C)=O)cc2)c1C,n,n,n,7.1µM,n
O=[N+]([O-])c1ccc2c(c1)S(=O)(=O)C=C2,n,n,x,x,x
CC(C)[C@@H]1CC[C@@H](C)C[C@@H]1P(=O)(c1ccccc1)c1ccccc1,n,x,x,x,x
Cc1ccc(NC(=O)c2ccc3nsnc3c2)c(Cl)c1,n,n,n,1µM,n
SMILES,TSHR antagonist,Apoferritin bind,S-ASM inh,BRCA1 expr up,PTAP TSG101 blk
O=S(=O)(Nc1cc(O)cc2cccnc12)c1ccc(Br)s1,x,n,x,x,x
O=C1c2ccccc2C(=O)N1CSc1nnc(Nc2ccccc2F)s1,n,n,n,n,n
CCOC(=O)c1sc(N/N=C/c2ccccc2)nc1C,n,n,n,u,n
Nn1c(Cc2ccccc2)nc2ccccc2c1=O,x,x,n,n,n
Cc1ccc(Nc2nc(NCc3ccco3)nc3nccnc23)cc1C,x,x,x,n,x
CNc1cncc(-c2c(OC)cccc2OC)n1,x,x,x,n,x
Cc1ccc(SCC(=O)NCCSC(C)(C)C)cc1,n,n,n,8.9µM,n
N/C(=N\OC(=O)C1CCCCC1)c1ccccn1,n,n,n,11µM,n
CCOc1ccc(/C=N/Nc2ccccn2)cc1OC,n,n,n,11µM,n
CC[C@H](C)[C@H](NC(=O)[C@H](CC(=O)O)NC(=O)[C@H](CC(C)C)NC(=O)[C@H](Cc1cnc[nH]1)NC(=O)[C@H](C)NC(=O)[C@H](Cc1ccccc1)NC(=O)[C@H](Cc1ccc(O)cc1)NC(=O)[C@@H](NC(=O)[C@H](C)NC(=O)[C@H](CCC(=O)O)NC(=O)[C@H](CCC(=O)O)NC(=O)[C@H](CC(=O)O)NC(=O)CCC(=O)O)C(C)C)C(=O)N[C@H](C(=O)N[C@@H](Cc1c[nH]c2ccccc12)C(=O)O)[C@@H](C)CC,x,n,x,x,x
